Assay outcomes from PubChem.
The list is not random: actives were taken first. Their share in the collection is about 21%.
NS1 function inh – blocks influenza NS1 protein function; Potency, µM (highest dose often 46.1 µM), inactives show at the top dose activity, positive = more growth; hit rate 0.4% among 270,000; AID 2326; calls by dose curve; note: potency is the fitted concentration of half-maximal effect; actives are rising curves; nearly all actives have a fitted effect of over 50% in size
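Recovery from NS1-induced slow growth read by OD600 in budding yeast switched to galactose assay medium (pH 6.0, -URA) at 1:100 dilution. Compound 23 nl per well; the matching strain lacking NS1 serves as control.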
Shiga inhibitor – inhibitors of Shiga toxin in Vero cells. Vero cells, Shiga toxin protein synthesis inhibition reporter. inhibition, % at 38.7 µM. hit rate 9.2% among 290,000; in the data active = inhibition mostly above about 28%, no sharp cut-off; inactive = mostly below about 43%; note: 0% is about no effect
Pf growth 48h – P. falciparum growth inhibition at 48 hours (one generation). P. falciparum luciferase growth in erythrocytes, 48 h. Potency, µM (top dose mostly 28.7 µM), for inactives: at the highest dose activity change, negative = inhibition, hits mostly inhibitors. hit rate 5.9% among 310,000; note: potency is the fitted concentration of half-maximal effect; % is set by controls: 0 for no effect and ±100 for the full control effect
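In quantitative HTS format, infected erythrocytes bearing luciferase-reporter parasites were treated for a single generation at 37 C. Luminescence after adding detection reagent served as the growth measure.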
Pf growth 96h – inhibits malaria parasite growth, 96 h; AID 504834; P. falciparum luciferase reporter growth, 96 h; Potency, µM (top dose mostly 28.7 µM), for the others: at the top dose activity change, negative = inhibition, hits mostly inhibitors; hit rate 6.9% among 320,000; note: potency is the fitted concentration of half-maximal effect; % is set by controls: 0 for no effect and ±100 for the full control effect
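Parasite growth measured via integrated firefly luciferase reporter in P. falciparum. Infected erythrocytes at 2% hematocrit, 0.05% parasitemia final were treated 96 hours at 37 C under 5% CO2, and luminescence was read.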
CHX counter – counter-screen for Shiga toxin inhibitors: cycloheximide protein synthesis inhibition. cell reporter, cycloheximide protein synthesis inhibition counterscreen. max response, %. hit rate 12% among 300,000; in the data active = max response mostly above about 13%, no sharp cut-off; inactive = mostly below about 14%; note: read at 38.3 µM for the half of the compounds with a filed dose; 0% is about no effect
* marks the source's active call; other numbers are inactive results; i = inactive; ? = inconclusive; . = not tested or not shown. Unless noted, calls come from the whole dose curve; as a rule, active = well fitted inhibition curve with a large enough effect; inconclusive = small, poorly fitted or top-dose-only effect, or another doubt; inactive = no such curve, though single readings can be large or run the other way.

SMILES	NS1 function inh	Shiga inhibitor	Pf growth 48h	Pf growth 96h	CHX counter
Cc1cc(NC(=O)C2CCCN(S(=O)(=O)c3cnc[nH]3)C2)ccc1Br (stereo not given)	-0.3%	-6.6	.	4.15µM*	-5.6
CCOC(=O)C1CCN(C(=O)Cn2nc(C)n3cccc3c2=O)CC1	-2.5%	24.4	-0.7%	0.0%	-3.9
Cc1cc2ccccn2c1C(=O)c1ccc(N/N=C/c2ccc(C(=O)O)cc2)c([N+](=O)[O-])c1	-3.0%	17.4	-12.3%	1.7%	7.5
COc1ccccc1CCNC(=O)C(=O)Nc1cc2c3c(c1)CC(=O)N3CCC2	.	.	1.17µM*	1.04µM*	.
COc1ccc(CCNC(=O)c2c[nH]c3ccccc3c2=O)cc1OC	-3.0%	-4.2	?	-25.2%	4.0
COC(CNC(=O)c1ccc2nc3ccccc3c(=O)n2c1)OC	-4.1%	3.7	18.1%	30.7%	10.2
COc1ccc(/C=C(\C#N)c2nc3ccccc3[nH]2)cc1O	-3.0%	28.9*	62.9%	-28.7%	19.1*
O=C(c1noc2c1CCc1ccccc1-2)N1CCCc2ccccc21	-109.3%	18.9	3.29µM*	.	20.6*
C=CCc1c(C)c(C#N)c2nc3ccccc3n2c1NCCN(C)C	-122.6%	10.4	?	?	-3.0
NS(=O)(=O)OCCCCCc1ccccc1	3.1%	19.2	25.6%	-10.2%	14.3*
CCS(=O)(=O)N1Cc2ccccc2CC1C(=O)Nc1ccc(C)cc1 (stereo not given)	0.4%	48.7	18.0%	.	13.0
COc1nc(Nc2cccc([N+](=O)[O-])c2)nc(OC)n1	.	-4.6	-17.3%	-6.1%	0.8
COCCCNC(=O)COc1ccc(Cl)c(C)c1	-10.8%	32.5	35.1%	10.8%	17.8*
O=c1[nH]c(CNCc2cccnc2)nc2ccccc12	2.5%	24.4	9.9%	-7.1%	6.0
CS(=O)(=O)N1N=C(c2ccco2)CC1c1ccc(Cl)cc1 (stereo not given)	21.0%	18.0	36.0%	8.8%	30.2*
O=C(Nc1ccc2c(c1)C(=O)OC2)c1ccc(Cl)cc1	11.5%	40.1	22.9%	30.3%	18.2*
COCCCN1C(=O)c2[nH]nc(-c3ccccc3O)c2C1c1cccc(Cl)c1 (stereo not given)	?	-14.4	9.28µM*	7.38µM*	-0.9
CCO[C@H]1OC(C(=O)N2CCN(Cc3ccc4c(c3)OCO4)CC2)=C[C@@H](c2ccc(C(F)(F)F)cc2)[C@@H]1CCCO	-6.8%	-25.0	?	1.47µM*	-2.9
CNC(=O)C1C2C=CC3(O2)C1C(=O)N(CCOC)C3C(=O)NCc1ccc(OC)cc1 (stereo not given)	2.6%	-9.1	12.8%	-3.0%	-4.1
CCCCOc1ccc(C(=O)NCC2(c3ccc(OC)cc3)CCOCC2)cc1	-10.2%	-0.7	-19.8%	-20.4%	5.3
CSc1ccccc1OCc1cc(C(=O)NCCc2ccco2)no1	-5.7%	58.6*	47.6%	6.2%	35.4*
O=C(N/N=C/c1ccccc1C(=O)O)c1ccc(COc2cccc3cccnc23)cc1	.	6.6	36.7%	19.0%	21.3
CCC(C)N1C(=O)S/C(=C/c2ccc(N3CCOCC3)cc2C)C1=O (stereo not given)	19.4%	87.0*	42.9%	42.0%	56.0*
COC(=O)CCN(c1ccccc1)S(=O)(=O)c1cc(-c2cc(C)no2)ccc1OC	-13.6%	-3.5	?	10.4µM*	-3.1
CCN(CC)CCC(c1ccc(N(C)C)cc1)c1c(OC)cc(OC)c2c1OC(=O)CC2c1ccc(OC)cc1 (stereo not given)	.	-4.0	.	.	-10.0
SMILES	NS1 function inh	Shiga inhibitor	Pf growth 48h	Pf growth 96h	CHX counter
C=CCNC(=O)CSc1nnc(-c2ccc(S(=O)(=O)N3CCCC3)cc2)n1C	10.4%	-3.2	15.0%	-9.6%	-1.6
Oc1cccc(/C=N/NC(=S)NCCN2CCOCC2)c1O	-2.3%	16.4	?	?	1.2
CC(SCc1ccccc1)C(=O)Nc1ccccc1Br (stereo not given)	-18.0%	.	-3.6%	0.0%	42.3*
COc1ccc(CCN(C)CC(=O)Nc2c(C)cc(C)cc2C)cc1OC	7.7%	-14.6	?	?	-2.1
Nc1ccc(C(=O)Nc2ccco2)cc1	4.2%	32.5*	64.1%	-18.7%	23.3
CN1CCN(CC(=O)c2ccccc2F)CC1	1.3%	14.6	-23.9%	-12.4%	-4.6
CCOc1ccc(N(C)S(=O)(=O)c2ccc(C)c(C(=O)Nc3nnc(C4CC4)s3)c2)cc1	.	.	4.15µM*	?	.
CCCCCc1cc(=O)oc2c(C(CCN3CCCC(C)C3)c3ccc(OC)cc3)c(OC)cc(OC)c12 (stereo not given)	4.4%	-2.3	?	3.29µM*	-7.1
O=C(CSc1ccc(Br)cc1)Nc1cccc(S(=O)(=O)N2CCOCC2)c1	.	.	?	-2.6%	.
COc1cc(C(=O)N/N=C(\Cc2ncc[nH]2)c2ccccc2)cc(OC)c1OC	.	-13.6	?	-78.0%	-2.0
N#CC1CC(c2ccccc2)Nc2cc(Cl)ccc2N1 (stereo not given)	-97.0%	69.0*	136.3%	?	37.0*
O=C(Cc1ccccc1)NCC(=O)N/N=C/c1ccc([N+](=O)[O-])s1	19.4%	-2.8	?	5.22µM*	-1.4
COc1cccc(CN2C(=O)C(C)Oc3ccccc32)c1 (stereo not given)	-1.7%	-2.9	?	?	-4.6
COC(=O)c1ccc(Sc2ccccc2NS(=O)(=O)c2ccc(OC)cc2)nc1	-1.7%	-2.4	18.6%	3.0%	-1.1
CC(=O)N(C)C1=C(N2CCOCC2)C(=O)c2ccccc2C1=O	8.4%	-4.8	2.08µM*	0.294µM*	-0.9
CC(=O)NC(c1ccco1)c1ccc2cccnc2c1O (stereo not given)	-77.6%	7.0	10.4µM*	6.6%	-5.4
COc1ccc2nc3oc(C(=O)N4CCCCC4)cc3cc2c1	-44.6%	75.5*	51.9%	?	30.3*
O=C(Nc1cccc2nsnc12)c1cccs1	-118.2%	99.3*	132.1%	?	35.2*
Cc1cnn(-c2ccc3nnc(-c4ccc(Cl)cc4)n3n2)c1	7.7%	-14.5	5.2%	?	-2.6
CCOC(=O)c1ccc(NC(=O)c2ccccc2[N+](=O)[O-])cc1	-5.7%	58.2*	46.4%	8.7%	42.2*
CC(=O)c1cccc(NC(=O)c2ccc3c(c2)CCCC3)c1	-69.3%	56.8*	208.2%	8.3%	53.3*
CC(C)Cc1nn2c(=O)cc(COc3ccc(NC(=O)c4ccco4)cc3)nc2s1	17.3%	-3.0	-9.0%	?	-10.3
CNC(=S)N/N=C/c1c(C)c(C(=O)c2ccc(F)cc2)n2ccccc12	4.3%	-7.9	8.28µM*	3.29µM*	-2.2
COc1ccc(CN=C2Nc3ccccc3CS2)cc1	-8.8%	59.7	106.8%	352.9%	29.9*
COc1ccc(CN(C)C(=O)C(Cc2ccccc2)NC(=O)c2ccccc2)c(OC)c1 (stereo not given)	.	.	10.4µM*	?	.
COc1ccccc1S(=O)(=O)Cc1ccc(C(=O)NCc2ccccc2)o1	0.8%	-2.6	-0.1%	?	-2.6
CC1Oc2ccccc2N(CC(=O)Nc2ccc(F)cc2)C1=O (stereo not given)	13.3%	-4.0	-18.5%	-20.6%	0.3
